KCNQ2 inh = rat KCNQ2 potassium channel inhibitors, primary screen, cell-based, CHO-K1, FluxOR thallium flux, B-score; Potassium voltage-gated channel subfamily KQT member 2 (Rattus norvegicus), O88943; 20 min; stronger effect = lower value; B-score at 10 µM; 310,000 compounds, 1.1% hits; AID 2156, 2009;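 active = fluorescence ratio B-score at most minus 3 library SDs, with starting brightness B-score within 2 library SDs, cut at about -5.5 in these data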
KCNQ2 enhance = potentiators of rat KCNQ2 potassium channel; 310,000 compounds, 0.54% hits; AID 2239, 2010; CHO-K1 KCNQ2, FluxOR thallium flux fluorescence; stronger effect = higher value; B-score at 10 µM;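 active = fluorescence ratio B-score at least 3 SD of library B-scores, with initial fluorescence B-score within 3 of them, cut at about 5.3 in these data; same plate scores as AID 2156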;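 note: B-score of peak minus minimum over baseline fluorescence ratio after K+ and Tl+ stimulus; positive B-score means potentiation of KCNQ2 with more thallium influx and brighter signal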
Kir21 confirm = mouse Kir2.1 channel blockers, retest, confirmation, cell-based, FluxOR thallium flux, duplicate | 2,300 compounds, 41% hits | AID 2032, 2009 | Tl flux remaining, % of negative control (stronger effect = lower value), % at 10 µM | Kir2.1-expressing cells, FluxOR thallium flux fluorescence; stronger effect = lower value | shares compounds with KCNQ2 enhance;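 active = Primary-screen hit whose thallium flux fell at least 3 control SD below untreated wells in both duplicates, with normal baseline fluorescence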;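 note: 0% = blank wells without stimulus and 100% = stimulated no-compound controls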
HEK293 ctr = alters thallium flux in parental HEK293 cells, Kir2.1 counter-screen; shares compounds with KCNQ2 enhance; FluxOR thallium flux fluorescence; 0% = unstimulated blank wells; FluxOR signal as % of negative control (100 = no effect), % at 10 µM; 2,300 compounds, 19% hits;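 active = dye signal at least 3 control SD above or below untreated wells in both duplicates, raw fluorescence within 3, either direction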;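 note: percent is based on the flux ratio of peak minus minimum fluorescence over baseline F0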
CHO-K1 ctr = nonspecific thallium flux increase in parental CHO-K1, confirmation, counter-screen for KCNQ2 potentiator project, cell-based, FluxOR thallium flux, duplicate; shares compounds with KCNQ2 enhance; parental CHO-K1 cells, FluxOR thallium flux fluorescence; zero = vehicle mean+3SD, 100% = vehicle-minus-blank window; activity increase over 3SD of controls, % at 10 µM; 1,200 compounds, 43% hits;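 active = signal rise of at least 3 SD above the untreated control mean, in both duplicate wells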;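 note: counter screen of KCNQ2 potentiator hits so any rise reflects channel-independent effects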
KCNQ1 sel pot = human KCNQ1 channel potentiation off-target, confirmation, selectivity assay for KCNQ2 potentiator project, cell-based, CHO, FluxOR thallium flux | 1,200 compounds, 28% hits | CHO KCNQ1 stable, FluxOR thallium flux fluorescence; beyond 3SD, as % of vehicle-control signal | shares compounds with KCNQ2 enhance | activation over 3SD threshold, % at 10 µM;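 active = fluorescence ratio rise of at least 3 SD of vehicle wells above their mean, in both replicate wells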;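 note: 0% = vehicle mean plus 3 SD and 100% = vehicle minus unstimulated blank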
Target sequence (P51787 whole entry, looked up): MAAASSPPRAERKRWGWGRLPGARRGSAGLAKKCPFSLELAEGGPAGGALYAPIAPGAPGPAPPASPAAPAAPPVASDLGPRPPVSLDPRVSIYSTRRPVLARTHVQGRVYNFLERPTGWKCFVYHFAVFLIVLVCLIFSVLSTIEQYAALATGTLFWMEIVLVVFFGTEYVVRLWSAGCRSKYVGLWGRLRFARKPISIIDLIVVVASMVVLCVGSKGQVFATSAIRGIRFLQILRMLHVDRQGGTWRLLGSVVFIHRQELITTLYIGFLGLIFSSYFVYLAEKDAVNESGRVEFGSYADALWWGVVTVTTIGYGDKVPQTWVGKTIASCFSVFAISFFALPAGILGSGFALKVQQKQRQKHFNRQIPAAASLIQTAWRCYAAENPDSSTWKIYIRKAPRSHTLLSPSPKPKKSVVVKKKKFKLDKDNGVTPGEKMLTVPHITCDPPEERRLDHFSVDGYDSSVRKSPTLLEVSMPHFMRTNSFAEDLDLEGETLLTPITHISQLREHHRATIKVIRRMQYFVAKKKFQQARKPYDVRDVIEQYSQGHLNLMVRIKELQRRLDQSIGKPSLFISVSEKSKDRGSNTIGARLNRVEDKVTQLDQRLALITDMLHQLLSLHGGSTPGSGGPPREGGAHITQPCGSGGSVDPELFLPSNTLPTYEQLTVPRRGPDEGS
KCNQ2 pot conf = rat KCNQ2 channel potentiators, confirmation, cell-based, CHO, FluxOR thallium flux, duplicate; shares compounds with KCNQ2 enhance; CHO-KCNQ2 cells, FluxOR thallium flux fluorescence; potentiation, less the hit threshold, % at 10 µM; 1,200 compounds, 68% hits;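 active = fluorescence ratio rising 3 SD or more over the vehicle control mean in both replicates, plus primary screen hit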;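 note: peak minus minimum thallium fluorescence divided by baseline after K/Tl stimulus; 0% = vehicle mean plus 3 SD and 100% = vehicle minus unstimulated blank difference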
Kir2-1 sel = mouse Kir2.1 channel activation off-target, confirmation, selectivity assay for KCNQ2 potentiator project, cell-based, HEK293, FluxOR thallium flux; activity over 3SD threshold, % at 10 µM; 1,200 compounds, 2% hits; shares compounds with KCNQ2 enhance; HEK293 Kir2.1, FluxOR thallium flux fluorescence;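 active = fluorescence ratio rise of at least 3 SD above the vehicle-control mean, seen in both replicates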;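 note: 0% = vehicle mean plus 3 SD and 100% = vehicle minus no-stimulus blank window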
KCNQ2 W236L pot = potentiators of retigabine-insensitive KCNQ2 W236L, mechanism study for KCNQ2 potentiator project, cell-based, rat KCNQ2 W236L, CHO, automated patch clamp | shares compounds with KCNQ2 enhance | automated patch clamp current | current increase over 3SD of negative controls (%), stronger effect = higher value, % at 25 µM | 940 compounds, 10% hits | AID 2558, 2010;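 active = current increase at least 3 SD of the untreated controls above them in both duplicate recordings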
Numbers without * were called inactive; i = inactive; . = not tested or not shown. Sampled rows, rich in hits. Any-hit rate of the full collection: about 1.6%.

SMILES	KCNQ2 inh	KCNQ2 enhance	Kir21 confirm	HEK293 ctr	others
COc1ccc(-n2c(-c3ccco3)nc3c(cnn3-c3ccccc3C)c2=O)cc1	i	1.12	.	.
COc1ccccc1NC(=O)NC1CC(=O)N(c2ccc3c(c2)OCCO3)C1 (configuration not stated)	i	0.63	.	.
COc1cccc(NC(=O)NC(C)C2CC3CCC2C3)c1 (configuration not stated)	i	12.2*	i	i	CHO-K1 ctr=-28.9;KCNQ1 sel pot=-11.7;KCNQ2 pot conf=-0.2;Kir2-1 sel=-29.8;KCNQ2 W236L pot=i
COC(=O)c1ccc(OCCN2CCCCCC2)cc1	i	.	.	.
COc1ccc(-n2cc(CNCCc3cscn3)c(-c3ccccc3Cl)n2)cc1	i	.	.	.
CCSc1nnc(-c2ccccc2N=Cc2c(C)[nH]n(-c3ccccc3)c2=O)c(=O)[nH]1	i	0.71	.	.
COc1ccc(C)cc1NC(=O)NNC(=O)C1CCC(C(C)(C)C)CC1 (configuration not stated)	i	10.7*	i	i	CHO-K1 ctr=-8.4;KCNQ1 sel pot=-15.7;KCNQ2 pot conf=31.4*;Kir2-1 sel=-23.9;KCNQ2 W236L pot=i
Nc1nc2ncc(-c3ccsc3)c(N)n2n1	i	.	.	.
COc1ccc(F)cc1S(=O)(=O)N1CC(C)CC(C)C1 (configuration not stated)	i	.	44.5%*	i
CCn1c(=O)n(CC)c2cc(NC(=O)C(C)c3ccccc3)c(Br)cc21 (configuration not stated)	i	22.4*	i	i	CHO-K1 ctr=-8.2;KCNQ1 sel pot=-24.2;KCNQ2 pot conf=94.9*;Kir2-1 sel=-24.4;KCNQ2 W236L pot=i
O=C(COC(=O)CCc1c[nH]c2ccccc12)NCc1ccccc1	i	.	.	.
Cc1ccc(C(C)NC(=S)NC2CCCCC2)c(C)c1 (configuration not stated)	i	7.3*	.	.	CHO-K1 ctr=70.4*;KCNQ1 sel pot=-6.3;KCNQ2 pot conf=-2.5;Kir2-1 sel=-55.5;KCNQ2 W236L pot=8.5%*
COc1ccc(CCNC(=O)CC(c2ccccc2)c2cccc(C)c2O)cc1OC (configuration not stated)	i	1.4	.	.
CCc1nc(C)cn1S(=O)(=O)c1cc(Br)c(C)cc1OC	i	.	35.0%*	i
COc1cc(C)c(S(=O)(=O)NOCc2ccc([N+](=O)[O-])cc2)c(C)c1C	i	0.57	.	.
O=C(NCC(=O)N(c1cccnc1)C(C(=O)NC1CCCCC1)c1ccccc1F)c1ccco1 (configuration not stated)	i	.	.	.
Cc1cc(=O)[nH]c(Nc2ccccc2C)n1	i	1.34	.	.
CN(C)C(=O)NC1c2ccccc2-c2ccccc21	i	.	.	.
Cc1cc(OCC(O)CN2CCc3ccccc3C2)cc(C(C)C)c1 (configuration not stated)	i	.	53.0%*	i
O=C(Nc1cccc(C(F)(F)F)c1)c1cccnc1	i	1.83	.	.
COc1cc(-c2cc(C(=O)Nc3nc4ccccc4s3)c3ccccc3n2)cc(OC)c1OC	i	.	.	.
Cc1ccc(CN2CCN(CCCn3cccn3)CC2CCO)cc1 (configuration not stated)	i	.	.	.
Cc1ccc(S(=O)(=O)c2c(C)nn(C(C)(C)C)c2OC(=O)C(C)C)cc1	i	.	.	.
Fc1cccc(/C=N/Nc2ccc3ccccc3n2)c1	i	12.5*	i	i	CHO-K1 ctr=-13.9;KCNQ1 sel pot=-20.9;KCNQ2 pot conf=-19.8;Kir2-1 sel=-29.5
CCOC(=O)CSc1nc2sc(C)c(C)c2c(=O)[nH]1	i	1.09	.	.
SMILES	KCNQ2 inh	KCNQ2 enhance	Kir21 confirm	HEK293 ctr	others
O=[N+]([O-])c1ccc(O)c2ncccc12	i	8.73*	i	i	CHO-K1 ctr=36.1*;KCNQ1 sel pot=-4.9;KCNQ2 pot conf=33.6*;Kir2-1 sel=-25.9;KCNQ2 W236L pot=i
Oc1oc(-c2ccccc2)nc1/C=N/c1nccs1	i	1.77	.	.
COc1cccc(C(=O)N2CCCC(Nc3ccc(C)c(C)c3)C2)c1 (configuration not stated)	i	.	.	.
CC(=O)NCC(=O)OCC(=O)N1c2ccccc2Sc2ccccc21	i	0.98	.	.
S=C(NCc1ccco1)Nc1cc(-c2ccccc2)[nH]n1	i	.	.	.
C=CS(=O)(=O)c1sc(Cl)c(N2CCOCC2)c1[N+](=O)[O-]	-6.79*	-6.79	19.5%*	48.5%*
CCOC(=O)C1CCCc2c1[nH]c1c(C(N)=O)cccc21 (configuration not stated)	i	9.7*	i	i	CHO-K1 ctr=3.7*;KCNQ1 sel pot=-15.2;KCNQ2 pot conf=34.0*;Kir2-1 sel=-48.5;KCNQ2 W236L pot=i
CCc1nc(SCC(=O)N2CCC(C)CC2)c2c(=O)n(C)c(=O)n(C)c2n1	i	15.6*	i	i	CHO-K1 ctr=-6.8;KCNQ1 sel pot=-26.0;KCNQ2 pot conf=81.2*;Kir2-1 sel=-18.2;KCNQ2 W236L pot=i
CCCCn1c(NC(=O)c2ccc(F)cc2)c(C#N)c2nc3ccccc3nc21	i	5.67*	i	65.5%*	CHO-K1 ctr=103.4*;KCNQ1 sel pot=-7.9;KCNQ2 pot conf=-4.3;Kir2-1 sel=-38.3;KCNQ2 W236L pot=i
CCOC(=O)C1=C(c2ccccc2)NC(=O)NC1c1ccc(OC)c(OC)c1 (configuration not stated)	i	.	.	.
O=C(Nc1ccc(Cl)c(Cl)c1)c1cccc(S(=O)(=O)NCc2cccnc2)c1	i	.	.	.
COc1ccc2nc(NNC(=O)c3cc(=O)c4ccccc4o3)sc2c1	i	13.1*	i	i	CHO-K1 ctr=-14.1;KCNQ1 sel pot=-7.9;KCNQ2 pot conf=-23.5;Kir2-1 sel=-21.1
Cc1cccc(N2CCN(C3CCCCC3NS(=O)(=O)c3ccccc3)CC2C)c1 (configuration not stated)	i	.	.	.
COc1ccccc1C(=O)NCCNc1ccc([N+](=O)[O-])cc1Cl	i	.	.	.
COc1ccc(Cc2noc(CN3CCN(Cc4cccc(Cl)c4)CC3)n2)cc1OC	i	7.2*	i	i	CHO-K1 ctr=42.8*;KCNQ1 sel pot=-15.7;KCNQ2 pot conf=-26.3;Kir2-1 sel=-13.8
CC(C)NC(=O)C(=O)Nc1cc2c3c(c1)C(C)C(=O)N3CCC2 (configuration not stated)	i	.	.	.
O=C1Nc2ccc(Br)cc2/C1=C/c1ccc(C(=O)O)cc1	i	1.63	.	.
NC(=O)Cn1c(=O)n(CCC(=O)NCCSCc2ccccc2)c(=O)c2ccccc21	i	2.34	.	.
O=C(CN(Cc1ccccc1)C(=O)c1cc2c(s1)CCC2)NCc1cccs1	i	.	.	.

Screening data as filed in PubChem BioAssay.
